Assay results as given in PubChem BioAssay (NCATS).
Results filed as inconclusive are left out. A number with no mark means an inactive call. Calls of active or inactive are those of the source. Calls come from the whole dose curve; as a rule, active = well fitted inhibition curve with a large enough effect; inconclusive = small, poorly fitted or top-dose-only effect; inactive = flat fitted curve, though single readings scatter.

system: P93_24; assay: qHTS profiling for inhibitors of Plasmodium falciparum proliferation (AID 504749); note: nearly all actives have a fitted effect of over 60% in size;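 for activity, negative = inhibition: 0% = DMSO vehicle and full inhibition = artemisinin control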; conditions: P. falciparum in erythrocytes, SYBR Green DNA, 72 h; series mostly up to 28.7 µM; activity, negative = inhibition: at the top concentration
Outline: (§1)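 Three-day growth assay of blood-stage parasites in erythrocytes (0.3% parasitemia, 2.5% hematocrit) at 37 C, 5% CO2, quantified by SYBR Green DNA staining after overnight detergent lysis.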
Potency is the fitted concentration of half-maximal effect.

| Compound | activity, negative = inhibition | Potency |
| --- | --- | --- |
| CC(=O)Nc1ccc(OC(C)=O)cc1 | 2.31% |  |
| CC(C)(C)c1ccc2c(S(=O)(=O)O)c(C(C)(C)C)ccc2c1 | 5.59% |  |
| CCCCCCCCCCCCOCCCN | 2.83% |  |
| COC(=O)C(CN)c1c[nH]c2ccc(OC)cc12 (stereo not drawn) | 0.396% |  |
| CC1(C)S[C@@H]2[C@H](NC(=O)C3(N)CCCCC3)C(=O)N2[C@H]1C(=O)O | 0.955% |  |
| FC(F)(F)C(F)(F)C(F)(F)C(F)(F)C(F)(F)C(F)(F)F | 6.89% |  |
| CCCCO | 6.7% |  |
| CCOC(=O)c1c[nH]c2cc(OCC(C)C)c(OCC(C)C)cc2c1=O |  | 141 nM (active) |
| CCN(CC)CCOc1ccc2nc(N(C)C)sc2c1 | 10.7% |  |
| OCl | 4.52% |  |
| COC(=O)CC[C@H](N)C(=O)O | 0.588% |  |
| COc1cc(S(C)=O)ccc1-c1nc2ncccc2[nH]1 (stereo not drawn) | 5.25% |  |
| O=C(O)Cc1nn(Cc2ccc(Br)cc2F)c(=O)c2ccccc12 | -2.85% |  |
| O=C(O)/C=C/c1ccccc1 | -0.68% |  |
| Cc1cccc(C)c1NC(=O)NC1=CCCN1C | 5.39% |  |
| NCC[C@H](O)C(=O)N[C@@H]1C[C@H](N)[C@@H](O[C@H]2O[C@H](CN)[C@@H](O)[C@H](O)[C@H]2O)[C@H](O)[C@H]1O[C@H]1O[C@H](CO)[C@@H](O)[C@H](N)[C@H]1O | 10.2% |  |
| CC1=CC(=O)NS(=O)(=O)O1 | 6.18% |  |
| O=C(O)[C@H]1C(=CCO)O[C@H]2CC(=O)N12 | 2.09% |  |
| CCC(Cc1c(I)cc(I)c(O)c1I)C(=O)O (stereo not drawn) | -5.79% |  |
| CCCCC[C@H](O)/C=C/[C@@H]1[C@H]2C/C(=C/CCCC(=O)O)O[C@H]2C[C@H]1O | 4.7% |  |

| Compound | activity, negative = inhibition | Potency |
| --- | --- | --- |
| FCOC(C(F)(F)F)C(F)(F)F | 3% |  |
| C=Cc1ccc(S(=O)(=O)O)cc1 | 9.85% |  |
| CC12CCC(C[N+](C)(CCC[N+](C)(C)C)C1)C2(C)C (stereo not drawn) | -2.94% |  |
| CC1CC(OC(=O)C(O)c2ccccc2)CC(C)(C)C1 (stereo not drawn) | 1.27% |  |
| CC/C(=C(/CC)c1ccc(OP(=O)(O)O)cc1)c1ccc(OP(=O)(O)O)cc1 | 3.42% |  |
| O=C(NNCNNC(=O)c1ccncc1)c1ccncc1 | 6.92% |  |
| CC(C)c1ncc([N+](=O)[O-])n1C | 11.4% |  |
| CC(C)CCC[C@@H](C)[C@H]1CC[C@H]2[C@@H]3CC[C@@H]4C[C@H](O)CC[C@]4(C)[C@H]3CC[C@]12C | -2.48% |  |
| Cc1ccc(S(=O)(=O)NCl)cc1 | -23% |  |
| CC(/C=C/C=C(\C)C(=O)O[C@@H]1O[C@H](CO[C@@H]2O[C@H](CO)[C@@H](O)[C@H](O)[C@H]2O)[C@@H](O)[C@H](O)[C@H]1O)=C\C=C\C=C(C)\C=C\C=C(/C)C(=O)O[C@@H]1O[C@H](CO[C@@H]2O[C@H](CO)[C@@H](O)[C@H](O)[C@H]2O)[C@@H](O)[C@H](O)[C@H]1O | 12.8% |  |
| CCCCCCCCCCCCCCCCCC(=O)OCC(C)O (stereo not drawn) | 11% |  |
| CC(C)(Oc1ccc(C2CCCc3ccccc32)cc1)C(=O)O (stereo not drawn) | 4.32% |  |
| CO | 6% |  |
| O=C(O)/C=C/C(=O)Nc1ccc(S(=O)(=O)Nc2nccs2)cc1 | 0.96% |  |
| N[C@H](CC(=O)O)C(=O)O | -1.3% |  |
| CCCc1ccc(C(=O)O)cc1 | -15.4% |  |
| O=S(=O)(O)CC(S)CS (stereo not drawn) | 4.74% |  |
| O=c1[nH]c(=O)n([C@H]2C[C@H](O)[C@@H](CO)O2)cc1/C=C/Br | 12.2% |  |
| CN[C@@H]1[C@H](O[C@H]2[C@H](O[C@H]3[C@H](O)[C@@H](O)[C@H](N=C(N)N)[C@@H](O)[C@@H]3N=C(N)N)O[C@@H](C)[C@]2(O)C=O)O[C@@H](CO)[C@H](O)[C@H]1O | 1.53% |  |

system: P94_40; assay: as above; conditions: P. falciparum in erythrocytes, SYBR Green DNA, 72 h; series mostly up to 28.7 µM; activity, negative = inhibition: at the top concentration
Outline: as §1

| Compound | activity, negative = inhibition | Potency |
| --- | --- | --- |
| CC(=O)Nc1ccc(OC(C)=O)cc1 | 15.6% |  |
| CC(C)(C)c1ccc2c(S(=O)(=O)O)c(C(C)(C)C)ccc2c1 | 4.31% |  |
| CCCCCCCCCCCCOCCCN | -1.25% |  |
| COC(=O)C(CN)c1c[nH]c2ccc(OC)cc12 (stereo not drawn) | 3.62% |  |
| CC1(C)S[C@@H]2[C@H](NC(=O)C3(N)CCCCC3)C(=O)N2[C@H]1C(=O)O | 3.11% |  |
| FC(F)(F)C(F)(F)C(F)(F)C(F)(F)C(F)(F)C(F)(F)F | 19.6% |  |
| CCCCO | -1.65% |  |
| CCOC(=O)c1c[nH]c2cc(OCC(C)C)c(OCC(C)C)cc2c1=O |  | 126 nM (active) |
| CCN(CC)CCOc1ccc2nc(N(C)C)sc2c1 | 7.79% |  |
| OCl | 13.2% |  |
| COC(=O)CC[C@H](N)C(=O)O | 7.09% |  |
| COc1cc(S(C)=O)ccc1-c1nc2ncccc2[nH]1 (stereo not drawn) | 4.94% |  |
| O=C(O)Cc1nn(Cc2ccc(Br)cc2F)c(=O)c2ccccc12 | 6.69% |  |
| O=C(O)/C=C/c1ccccc1 | -1.43% |  |
| Cc1cccc(C)c1NC(=O)NC1=CCCN1C | 5.72% |  |
| NCC[C@H](O)C(=O)N[C@@H]1C[C@H](N)[C@@H](O[C@H]2O[C@H](CN)[C@@H](O)[C@H](O)[C@H]2O)[C@H](O)[C@H]1O[C@H]1O[C@H](CO)[C@@H](O)[C@H](N)[C@H]1O | 11.1% |  |
| CC1=CC(=O)NS(=O)(=O)O1 | 14% |  |
| O=C(O)[C@H]1C(=CCO)O[C@H]2CC(=O)N12 | 8.58% |  |
| CCC(Cc1c(I)cc(I)c(O)c1I)C(=O)O (stereo not drawn) | -8.82% |  |
| CCCCC[C@H](O)/C=C/[C@@H]1[C@H]2C/C(=C/CCCC(=O)O)O[C@H]2C[C@H]1O | 8.17% |  |

| Compound | activity, negative = inhibition | Potency |
| --- | --- | --- |
| FCOC(C(F)(F)F)C(F)(F)F | 15% |  |
| C=Cc1ccc(S(=O)(=O)O)cc1 | 5.77% |  |
| CC12CCC(C[N+](C)(CCC[N+](C)(C)C)C1)C2(C)C (stereo not drawn) | -4.63% |  |
| CC1CC(OC(=O)C(O)c2ccccc2)CC(C)(C)C1 (stereo not drawn) | -5.37% |  |
| CC/C(=C(/CC)c1ccc(OP(=O)(O)O)cc1)c1ccc(OP(=O)(O)O)cc1 | 9.12% |  |
| O=C(NNCNNC(=O)c1ccncc1)c1ccncc1 | 15.6% |  |
| CC(C)c1ncc([N+](=O)[O-])n1C | 6.32% |  |
| CC(C)CCC[C@@H](C)[C@H]1CC[C@H]2[C@@H]3CC[C@@H]4C[C@H](O)CC[C@]4(C)[C@H]3CC[C@]12C | -0.679% |  |
| Cc1ccc(S(=O)(=O)NCl)cc1 | -9.33% |  |
| CC(/C=C/C=C(\C)C(=O)O[C@@H]1O[C@H](CO[C@@H]2O[C@H](CO)[C@@H](O)[C@H](O)[C@H]2O)[C@@H](O)[C@H](O)[C@H]1O)=C\C=C\C=C(C)\C=C\C=C(/C)C(=O)O[C@@H]1O[C@H](CO[C@@H]2O[C@H](CO)[C@@H](O)[C@H](O)[C@H]2O)[C@@H](O)[C@H](O)[C@H]1O | 14.2% |  |
| CCCCCCCCCCCCCCCCCC(=O)OCC(C)O (stereo not drawn) | 1.77% |  |
| CC(C)(Oc1ccc(C2CCCc3ccccc32)cc1)C(=O)O (stereo not drawn) | 9.46% |  |
| CO | 6.73% |  |
| O=C(O)/C=C/C(=O)Nc1ccc(S(=O)(=O)Nc2nccs2)cc1 | 5.49% |  |
| N[C@H](CC(=O)O)C(=O)O | 12.2% |  |
| CCCc1ccc(C(=O)O)cc1 | 15.7% |  |
| O=S(=O)(O)CC(S)CS (stereo not drawn) | 0.255% |  |
| O=c1[nH]c(=O)n([C@H]2C[C@H](O)[C@@H](CO)O2)cc1/C=C/Br | 11.7% |  |
| CN[C@@H]1[C@H](O[C@H]2[C@H](O[C@H]3[C@H](O)[C@@H](O)[C@H](N=C(N)N)[C@@H](O)[C@@H]3N=C(N)N)O[C@@H](C)[C@]2(O)C=O)O[C@@H](CO)[C@H](O)[C@H]1O | 13.4% |  |
